Compounds with a hit are over-represented: about 20% of the library has one in this group of screens.
Shiga toxin inh = A qHTS for Small Molecule Inhibitors of Shiga Toxin | Vero cells, Shiga toxin protein synthesis inhibition reporter | AID 2315, 2010 | inhibition, % at 38.7 µM | 290,000 compounds, 9.2% hits; in the data active = inhibition mostly above about 28%, no sharp cut-off; inactive = mostly below about 43%
HCMV antiviral = qHTS Assay for inhibitors of the human cytomegalovirus (HCMV). HFF cells, HCMV-luciferase reporter, 72 h; stronger effect = lower value. activity change, negative = inhibition, % at 57.5 µM. 410,000 compounds, 4.5% hits. AID 1259415, 2018; in the data active = activity change below about -60%; inconclusive = no clear call, values can overlap the other calls; inactive = above about -39%
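Steps: HFFs plated, 16 h 37C; compounds added; HCMV-luciferase added to MOI 1 PFU/cell; 72 h 37C; OneGlo reagent, 5 min room temperature; luminescence read, normalized to controls.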
CHX counter = Cycloheximide Counterscreen for Small Molecule Inhibitors of Shiga Toxin; AID 2314, 2010; 300,000 compounds, 12% hits; max response, %; cell reporter, cycloheximide protein synthesis inhibition counterscreen; in the data active = max response mostly above about 13%, no sharp cut-off; inactive = mostly below about 14%; note: read at 38.3 µM for the half of the compounds with a filed dose
Pf growth 48h = Primary qHTS for delayed death inhibitors of the malarial parasite plastid, 48 hour incubation; 310,000 compounds, 5.9% hits; P. falciparum luciferase growth in erythrocytes, 48 h; Potency, µM (titrated, usually from 28.7 µM), usual class: inhibitors; AID 504832, 2011
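Parasite viability was followed by luminescence of a genomically integrated firefly luciferase. Cultures held 0.1% parasitemia at 2% hematocrit (final), incubated under 5% CO2 at 37 C.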
Pf growth 96h = Primary qHTS for delayed death inhibitors of the malarial parasite plastid, 96 hour incubation; P. falciparum luciferase reporter growth, 96 h; Potency, µM (top dose mostly 28.7 µM), actives largely listed as inhibitors; 320,000 compounds, 6.9% hits
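Readout is luminescence from an integrated firefly luciferase in P. falciparum. Red cells, 2% hematocrit and 0.05% parasitemia final, were cultured with compound through two parasite generations (96 hours) at 37 C, 5% CO2.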
Hits are given with their value; i = inactive; ? = inconclusive; nt = no result given; [ ] = dose if it differs, or a comment. Unless noted, calls come from the whole dose curve; as a rule, active = well fitted inhibition curve with a large enough effect; inconclusive = small, poorly fitted or top-dose-only effect, or another doubt; inactive = no such curve, though single readings can be large or run the other way.

SMILES	Shiga toxin inh	HCMV antiviral	CHX counter	Pf growth 48h	Pf growth 96h
CC(/C=C/c1ccccc1)=N/NC(=O)c1cccc(Br)c1	i	i	19.5	?	?
COc1ccc(C(=O)NC2CCc3ccccc32)cc1OC1CCN(C(C)C)CC1 (stereo not given)	46.7	i	14.2	?	?
COc1cc(C2CC(=O)N(Cc3cccc(F)c3)c3ccccc3S2)cc(OC)c1OC (stereo not given)	nt	-95.4	nt	nt	nt
O=c1[nH]c(SCc2ccc([N+](=O)[O-])cc2)nc2c1CCCC2	nt	i	nt	nt	nt
CCCn1c(=O)c2sccc2n2c(CCCC(=O)NC3CCC(C)CC3)nnc12 (stereo not given)	nt	i	nt	nt	nt
COc1ccccc1C1CN=NC12CCCc1ccccc1C2=O (stereo not given)	i	i	i	9.28µM	16.5µM
COc1ccc(-c2nc(CCNC(=O)c3cccs3)cs2)cc1OC	nt	-84.2	nt	nt	nt
COc1ccc(CSc2nc3ccccc3[nH]2)cc1	74	?	35	i	i
CC(C)Oc1ccc(C(=O)NC2=NCCS2)cc1	i	i	20	i	i
Cc1ccc(OCc2cc(C(=O)N(C)CCc3ccccn3)no2)cc1C	109	i	83	?	i
Cc1ccccc1-n1c(=O)c(C#N)cc2c(=O)n3ccccc3nc21	i	i	i	nt	?
Cc1ccc(CNC(=O)C(=O)Nc2c3c(nn2-c2ccc(F)cc2)CSC3)cc1	nt	i	nt	nt	nt
COc1ccc(N2CCN(C(CNC(=O)C(=O)NCc3cccs3)c3ccco3)CC2)cc1 (stereo not given)	i	i	i	?	i
Cc1ccc(CNC(=O)CN2C(=O)CSc3c2c(C)nn3-c2ccccc2)cc1	nt	i	nt	nt	nt
Cc1nnc(SCc2cnc(-c3ccc(C(C)C)cc3)s2)n1C	i	i	27	i	12µM
COc1ccc(Cl)cc1NC(=O)C1CSC(c2ccncc2)=N1 (stereo not given)	i	i	i	?	i
NC(CS)C(=O)O (stereo not given)	nt	nt	nt	4.3µM	i
COc1cc(C(=O)NCC(=O)N/N=C(\C)Cc2ccccc2)cc(OC)c1OC	i	?	i	i	i
COc1ccc(OCCn2c(=O)sc3ccccc32)cc1	81	i	25	i	2.9µM
NC(=O)c1ccc(C(=O)N/N=C(/Cc2ccccc2)c2ccccc2)cc1	i	nt	26	i	?
CC1c2ccccc2SC(CCCN(C)C)c2ccccc21 (stereo not given)	i	-61	i	?	?
Cc1cc(C)c2c3c(cn2n1)c(=O)n(C)c(=O)n3C	nt	i	nt	nt	nt
Cc1cc2c(NC(=O)Nc3ccccc3)cccc2nn1	i	i	i	?	13µM
O=C(O)c1cc(N=Nc2c(O)ccc3ccccc23)cc(C(=O)O)c1	i	i	i	?	?
Cc1ccccc1N1CC(C(=O)Nc2ccncc2)CC1=O (stereo not given)	nt	i	nt	i	13.1µM
SMILES	Shiga toxin inh	HCMV antiviral	CHX counter	Pf growth 48h	Pf growth 96h
CC(=O)NC(c1ccc(C(C)C)cc1)c1ccc2cccnc2c1O (stereo not given)	i	-99	i	7.4µM	i
CN(c1ccccc1C(=O)NCc1ccccn1)S(C)(=O)=O	i	i	i	14.7µM	nt
COc1ccc(NC(=O)C2CCCN(CCCc3ccccc3)C2)cc1OCC(C)C (stereo not given)	i	-91.2	i	?	i
NC(=O)c1cnn(-c2ccc3ccccc3c2)c1N	i	i	23.6	i	i
CN(C)/C=C(\c1cnc(Cl)s1)S(=O)(=O)c1ccccc1	i	?	i	i	i
Clc1ccccc1C(c1ccccc1)(c1ccccc1)n1ccnc1	i	-69.7	i	0.642µM	1.44µM
CC(=O)c1cccc(NC(=O)NCc2cccnc2)c1	i	i	i	i	i
Cc1ccc(Cn2c(C(=O)Nc3cccc(Cl)c3)cc3sccc32)cc1	nt	i	nt	nt	nt
CC(C)(C)c1ccc(Cn2cnc(-c3ccc([N+](=O)[O-])cc3)c2)cc1	54	i	40	i	?
COc1ccc(C(=O)NC(C)CCCC(C)(C)O)cc1OC1CCN(C(C)=O)CC1 (stereo not given)	i	i	i	i	7.38µM
O=C(CNc1cccc(F)c1)Nc1cccc(S(=O)(=O)N2CCCCC2)c1	nt	i	nt	i	i
O=C(O)CC1CC(O)CCC1=O (stereo not given)	nt	i	nt	nt	nt
COc1ccc(NC(=O)c2cc(S(=O)(=O)N3CCCCC3)c[nH]2)c(OC)c1	i	?	i	i	i

High-throughput results deposited in PubChem by National Center for Advancing Translational Sciences (NCATS).
